These results are taken from PubChem BioAssay (NCATS).

Test [1] in a line: qHTS profiling for inhibitors of Plasmodium falciparum proliferation (AID 504749). Further: potency means the concentration at half of the fitted maximal effect.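 On activity, negative = inhibition: 0% = DMSO vehicle and full inhibition = artemisinin control.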 On all read-outs here: nearly all actives have a fitted effect of over 60% in size. Conditions: P. falciparum in erythrocytes, SYBR Green DNA, 72 h; for activity, negative = inhibition: at 28.7 µM (top of the series). Put shortly: (§1)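 Readout was DNA-dye fluorescence from lysed cultures, ex 485/em 535 nm. Parasitized red cells had grown 72 h with compound; data scaled between 0.29 uM artemisinin and DMSO wells and corrected using vehicle-only plates.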
In general terms: In qHTS, concentration-response curves come from the screen itself.

In a further test the test system is 3D7. The description is as above. Conditions: P. falciparum in erythrocytes, SYBR Green DNA, 72 h; series mostly up to 28.7 µM. Put shortly: as §1
The test system of the next test is 7G8. The test is described as above. As to conditions: P. falciparum in erythrocytes, SYBR Green DNA, 72 h; series mostly up to 28.7 µM. Put shortly:
as §1

Another test has as its system AA1029. Described as above. As to conditions: P. falciparum in erythrocytes, SYBR Green DNA, 72 h; series mostly up to 28.7 µM. Put shortly: as §1
The subject of a further test is AS120. Described as above. Conditions: P. falciparum in erythrocytes, SYBR Green DNA, 72 h; series mostly up to 28.7 µM. The gist of the method: as §1
A short description of test [2]: qHTS drug screen for cell cycle checkpoint inhibitors in PARPi-resistant BRCA-mutant ovarian cancer cell lines. (AID 1963452; calls by dose curve). Conditions: PEO1/OlaR viability, CellTiter-Glo luminescence, 96 h, stronger effect = lower value. The gist of the method:
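PEO1, PEO4 and PEO1/OlaR ovarian cancer cells, 600 per well, exposed 96 h at 37C to a dilution series. Viability read by CellTiter-Glo luminescence, normalized to DMSO and empty wells; activity summarized as Z-AUC.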

The test system of a further test is ATS189. As to the kind of experiment: qHTS profiling for inhibitors of Plasmodium falciparum proliferation (AID 504749). Further: nearly all actives have a fitted effect of over 60% in size. Further: potency means the concentration at half of the fitted maximal effect.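 On activity, negative = inhibition: 0% = DMSO vehicle and full inhibition = artemisinin control.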 As to conditions: P. falciparum in erythrocytes, SYBR Green DNA, 72 h; series mostly up to 28.7 µM. The gist of the method:
as §1

For test [3], the target named is Cytochrome P450 3A4 (Homo sapiens) (UniProt P08684). In words: qHTS for inhibitors of CYP3A4 against the NCATS DSHEA and TCM libraries (AID 1919971).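 Further: on the % scale 0 is the no-effect control and ±100 the full control effect; inhibition lowers luminescence from luciferin made by CYP3A4.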 As to conditions: recombinant CYP3A4 enzyme activity, luminescence qHTS; series mostly up to 34.1 µM. Put shortly: (§2)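 Luminescent P450-Glo readout. Enzyme plus pro-luciferin substrate in manufacturer buffer (typically 100 mM KPO4); 15 min RT preincubation; 1x NADPH regenerating system, 30-45 min RT in the dark; detection reagent 30 min.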
Cytochrome P450 3A4 (Homo sapiens), sequence (P08684 whole entry, looked up): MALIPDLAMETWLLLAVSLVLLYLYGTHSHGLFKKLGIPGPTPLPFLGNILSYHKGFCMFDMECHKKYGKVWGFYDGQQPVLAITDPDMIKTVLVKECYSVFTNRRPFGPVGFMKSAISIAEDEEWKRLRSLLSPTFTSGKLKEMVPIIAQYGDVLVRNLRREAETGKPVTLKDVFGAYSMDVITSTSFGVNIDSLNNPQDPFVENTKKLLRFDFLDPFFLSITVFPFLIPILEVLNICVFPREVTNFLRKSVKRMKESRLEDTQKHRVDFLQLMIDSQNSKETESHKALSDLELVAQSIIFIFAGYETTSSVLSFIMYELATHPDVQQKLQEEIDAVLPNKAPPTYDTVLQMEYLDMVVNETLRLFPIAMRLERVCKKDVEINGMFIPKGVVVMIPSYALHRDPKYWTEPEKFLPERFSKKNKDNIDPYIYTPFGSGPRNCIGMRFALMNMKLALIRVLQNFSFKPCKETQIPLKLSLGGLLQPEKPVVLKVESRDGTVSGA

Test [4] addresses Cytochrome P450 2D6 (Homo sapiens) (UniProt P10635). As to the kind of experiment: qHTS for inhibitors of CYP2D6 against the NCATS DSHEA and TCM libraries (AID 1919972). Further: on the % scale 0 is the no-effect control and ±100 the full control effect. Conditions: CYP2D6 enzymatic inhibition, luminescence qHTS; series mostly up to 34.1 µM. Put shortly: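 Steps: enzyme plus luciferin substrate dispensed; test substances pinned; 15 min RT; 1x NADPH regenerating solution added, 30–45 min RT protected from light; detection reagent, 30 min RT; luminescence measured. Minus-enzyme wells as background.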

Test [5] has as its target Cytochrome P450 2C19 (Homo sapiens) (UniProt P33261). As to the kind of experiment: qHTS for inhibitors of CYP2C19 against the NCATS DSHEA and TCM libraries (AID 1919974).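 Further: luminescence from luciferin released by CYP2C19 oxidation of a pro-luciferin substrate; on the % scale 0 is the no-effect control and ±100 the full control effect.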 Conditions: CYP2C19 enzyme inhibition, luminescence qHTS; series mostly up to 34.1 µM. The gist of the method: as §2
Test [6] is described as follows: KB-3-1 P-gp reporter qHTS against the NCATS DSHEA and TCM libraries (AID 1919975). Further: 0% is about no effect. As to conditions: KB-3-1 parental cells, CellTiter-Glo luminescence viability, 72 h; series mostly up to 26.1 µM. The gist of the method: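 Parental KB-3-1 cells, 500 cells/well, in DMEM with 10% FBS, exposed 72 h at 37 C to compounds in concentration-response. Viability read by CellTiter-Glo luminescence after 30 min at room temperature.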

A short description of test [7]: qHTS Counterscreen for compound interference against the NCATS DSHEA and TCM libraries (AID 1919978).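 Further: compounds preincubated with 1 µM D-luciferin or buffer before detection reagent; % of control where 0% means no effect.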 Conditions: firefly luciferase detection reagent interference, luminescence. Put shortly: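 Firefly luciferase detection reagent was added after compounds (19.5 nM–39.8 uM final) had been incubated 15 min at room temperature with 1 uM D-luciferin or with 100 mM phosphate buffer alone. Luminescence was read after 30 min at room temperature.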

Test [8] is described as follows: Dual reporter qHTS for agonist of Pregnane X Receptor (hPXR) against the NCATS DSHEA and TCM libraries: Fluorescence readout (AID 1920058). Further: 0% is about no effect. Conditions: PXR dual reporter cells; series mostly up to 40 µM. Put shortly: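 hPXR-Luc HepG2 cells (2000/well) in phenol red-free medium with charcoal-stripped FBS attached for 5 h, then were exposed to compounds for about 24 h at 37 °C. Viability was read by CellTiter-Fluor fluorescence (Ex/Em 405/540 nm) after 1 h.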

Test [9] has as its target Nuclear receptor subfamily 1 group I member 2 (Homo sapiens) (UniProt O75469). As to the kind of experiment: Dual reporter qHTS for agonist of Pregnane X Receptor (hPXR) against the NCATS DSHEA and TCM libraries: Luminescence readout (AID 1920059). Further: 0% is about no effect. Conditions: hPXR dual reporter cells, luciferase luminescence agonist; series mostly up to 40 µM. Put shortly:
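hPXR-Luc HepG2 cells, 2000/well in 5% charcoal-stripped FBS medium, attached 5 h, then exposed 24 h at 37C to compounds. Viability by CellTiter-Fluor, then luciferase luminescence with ONE-Glo.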

The target is the same in test [10]. In words: Dual reporter qHTS for antagonist of Pregnane X Receptor (hPXR) against the NCATS DSHEA and TCM libraries: Luminescence Readout (AID 1920060).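 Further: HepG2 cells carrying hPXR luciferase reporter stimulated with rifampicin at 2 µM; 0% is about no effect.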 Conditions: hPXR dual reporter cells, luciferase luminescence, antagonist mode; series mostly up to 40 µM. Put shortly:
(§3)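 In antagonist mode, 2 uM rifampicin was added to hPXR-Luc HepG2 cells alongside test substances, incubated 24 h at 37 C; luminescence gave reporter activity, and CellTiter-Fluor fluorescence (405/540 nm) gave viability.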

The nature of test [11]: Dual reporter qHTS for antagonist of Pregnane X Receptor (hPXR) against the NCATS DSHEA and TCM libraries: Fluorescence Readout (AID 1920061). Further: 0% is about no effect. As to conditions: PXR dual reporter cells, antagonist mode; series mostly up to 40 µM. Put shortly: as §3
Setting [12] is: measured here: PEO1 parental Z-AUC.

Results filed as inconclusive are left out. Calls of active or inactive are those of the source. Unless noted, the call rests on the fitted dose curve; in most records, active means well fitted curve in the direction sought with a large enough effect; inconclusive means small, poorly fitted or top-dose-only effect, or another doubt; inactive means no such curve, though single readings can be large; an effect the other way counts as inactive or inconclusive.

Nuclear receptor subfamily 1 group I member 2 (Homo sapiens), sequence (O75469 whole entry, looked up): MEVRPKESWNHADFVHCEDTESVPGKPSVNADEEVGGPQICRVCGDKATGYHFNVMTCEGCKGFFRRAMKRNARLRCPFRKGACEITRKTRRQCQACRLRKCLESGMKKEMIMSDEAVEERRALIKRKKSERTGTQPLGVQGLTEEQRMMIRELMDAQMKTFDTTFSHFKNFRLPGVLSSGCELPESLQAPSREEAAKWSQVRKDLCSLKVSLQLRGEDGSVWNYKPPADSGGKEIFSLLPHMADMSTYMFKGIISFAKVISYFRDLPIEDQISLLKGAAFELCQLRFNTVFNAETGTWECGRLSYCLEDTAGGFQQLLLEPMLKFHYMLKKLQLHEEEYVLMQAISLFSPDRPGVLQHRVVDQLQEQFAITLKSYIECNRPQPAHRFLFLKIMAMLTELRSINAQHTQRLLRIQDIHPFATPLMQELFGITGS
Cytochrome P450 2C19 (Homo sapiens), sequence (P33261 whole entry, looked up): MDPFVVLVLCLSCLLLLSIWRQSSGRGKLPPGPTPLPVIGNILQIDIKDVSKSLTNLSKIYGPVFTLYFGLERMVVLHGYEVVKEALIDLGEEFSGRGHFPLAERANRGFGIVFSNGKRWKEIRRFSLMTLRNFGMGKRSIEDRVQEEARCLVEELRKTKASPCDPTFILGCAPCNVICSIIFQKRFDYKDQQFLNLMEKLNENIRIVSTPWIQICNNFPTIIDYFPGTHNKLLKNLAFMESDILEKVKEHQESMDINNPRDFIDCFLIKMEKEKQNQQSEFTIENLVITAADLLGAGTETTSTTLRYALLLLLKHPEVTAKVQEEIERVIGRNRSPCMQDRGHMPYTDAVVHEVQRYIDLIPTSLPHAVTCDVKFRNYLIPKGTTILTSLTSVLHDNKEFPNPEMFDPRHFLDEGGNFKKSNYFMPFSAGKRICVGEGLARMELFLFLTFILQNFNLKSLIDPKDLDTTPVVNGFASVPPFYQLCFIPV
Cytochrome P450 2D6 (Homo sapiens), sequence (P10635 whole entry, looked up): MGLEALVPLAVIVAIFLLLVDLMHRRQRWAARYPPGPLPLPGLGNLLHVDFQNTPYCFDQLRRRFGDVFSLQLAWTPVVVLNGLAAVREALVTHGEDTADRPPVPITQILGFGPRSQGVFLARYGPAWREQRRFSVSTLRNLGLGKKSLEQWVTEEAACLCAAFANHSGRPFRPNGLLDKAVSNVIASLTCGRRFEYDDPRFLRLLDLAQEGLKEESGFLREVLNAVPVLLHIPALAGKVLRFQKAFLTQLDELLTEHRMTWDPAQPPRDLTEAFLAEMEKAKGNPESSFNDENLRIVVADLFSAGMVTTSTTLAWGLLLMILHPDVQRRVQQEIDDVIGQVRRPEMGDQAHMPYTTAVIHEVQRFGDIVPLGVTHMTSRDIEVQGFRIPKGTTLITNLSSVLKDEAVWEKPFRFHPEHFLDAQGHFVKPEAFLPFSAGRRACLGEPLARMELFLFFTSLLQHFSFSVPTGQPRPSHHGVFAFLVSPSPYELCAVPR

With `NC(N)=NN=C(/C=C/c1ccc([N+](=O)[O-])o1)/C=C/c1ccc([N+](=O)[O-])o1`, the Potency in test [1] (parasite line A) was 7.08 µM (active); in test [1] (parasite line B) it was 10 µM (active); in the test on 3D7, 2.24 µM (active); in the test on 7G8, 2.24 µM (active); with AA1029, 10 µM (active); with AS120, 11.2 µM (active).

As to `Clc1cccc(C(c2ccc3nc[nH]c3c2)n2ccnc2)c1` (configuration not stated), the Z-AUC in test [2] was -0.1 (inactive); in test [2] (setting [12]) it was 0.0386; in test [2] (measured here: PEO4 Z-AUC), 0.19. Moreover, the Potency in test [1] (parasite line B) is 10 µM (active); with 3D7, 11.2 µM (active); in the test with 7G8, 5.01 µM (active); in the test on AS120, 11.2 µM (active).

In the case of `CC(=O)O[C@H]1C[C@@H]2CC[C@@H]3[C@H](CC[C@@]4(C)[C@H]3C[C@H]([N+]3(C)CCCCC3)[C@@H]4OC(C)=O)[C@@]2(C)C[C@@H]1N1CCCCC1`, the figures for the Z-AUC in test [2], in test [2] (setting [12]) and in test [2] (measured here: PEO4 Z-AUC) were 1.73 (inactive), 1.43 and 1.85, respectively. Further, the activity, negative = inhibition in test [1] (parasite line B) was -19.6% (inactive). For the same compound, the Potency entry with 3D7 and in the test with AS120 was “inactive” throughout.

For `CCCCCCCCCCC[C@@H](C[C@@H]1OC(=O)[C@H]1CCCCCC)OC(=O)[C@H](CC(C)C)NC=O`, the Z-AUC in test [2] is 1.22 (inactive); in [2] (setting [12]), 1.61; in [2] (measured here: PEO4 Z-AUC), 1.43.

Take `CCN(CC)CCOc1ccccc1C(=O)CCc1ccccc1`: the activity, negative = inhibition was 2.97% (inactive) in test [1] (parasite line A) and -13.2% (inactive) in [1] (parasite line B). Besides, the Potency entry with 3D7 is “inactive”.

For `COc1cc(C(=O)N2CCCCCCC2)cc(OC)c1OC`, the activity, negative = inhibition in test [1] (parasite line A) is 22.3% (inactive); in test [1] (parasite line B), 22.7% (inactive). Also, the Potency result in the test with 3D7, with 7G8, with AA1029, in the test with AS120 and in the test on ATS189 was “inactive” each time.

As for `C[C@@H](O)[C@H]1C(=O)N2C(C(=O)O)=C(S[C@@H]3CN[C@H](CNS(N)(=O)=O)C3)[C@H](C)[C@H]12`, the Z-AUC in test [2] was -0.121 (inactive); in test [2] (setting [12]), 0.644; in [2] (measured here: PEO4 Z-AUC) it was 0.433. The activity, negative = inhibition in test [1] (parasite line A) is 0.841% (inactive); in [1] (parasite line B), 3.74% (inactive). Also, the Potency result with 3D7, in the test on 7G8, in the test on AA1029, with AS120 and with ATS189 was “inactive” in each case.

In the case of `COc1cc(O)c(C(=O)c2ccccc2)cc1S(=O)(=O)O`, the figures for the activity, negative = inhibition in test [1] (parasite line A) and in test [1] (parasite line B) were -0.769% (inactive) and 4.93% (inactive), respectively. Besides, the Potency result with 3D7, in the test with AA1029 and in the test with AS120 was “inactive” throughout. For the same compound, the Potency with 7G8 was 11.2 µM (active).

`CCCCCCCCCCCCCCCC(=O)O`: the result in [3], in [4], in test [5], in test [6], in test [8] and in test [9] was inactive. The compound was called inactive in test [10] and in [11]. In test [7], the max response is 2.55% (inactive). In addition, the activity, negative = inhibition is -0.389% (inactive) in test [1] (parasite line A) and 7.62% (inactive) in test [1] (parasite line B). Besides, the Potency result with 3D7, in the test with 7G8, with AA1029, in the test on AS120 and in the test with ATS189 was “inactive” throughout.

As for `C#C[C@]1(O)CC[C@H]2[C@@H]3[C@H](C)CC4=C(CCC(=O)C4)[C@H]3CC[C@@]21C`, the Z-AUC in test [2] was -1.06 (inactive); in test [2] (setting [12]), -0.281; in test [2] (measured here: PEO4 Z-AUC), 0.766.
